# In PubChem BioAssay:
# Tested on: Sonic hedgehog protein (Shh)
# Assay: small-molecule binders of Shh protein, primary screen, biochemical, small-molecule microarray, 635/667 nm fluorescence (AID 1151);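 further: Shh protein binding to compounds spotted on small-molecule microarray slides; score combines spot fluorescence intensity with signal-to-noise across triplicate slides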
# Conditions: small-molecule microarray binding, 635 nm fluorescence; higher = more signal
row,Compound,composite z-score
1,CC(C)(C)OC(=O)CC[C@]1(C(=O)N2CCCCC2)COC(c2ccc(OCCCO)cc2)=N1,-0.65
2,COCCOC(=O)N1C(=O)[C@@]2(c3cc(C#CC4=CCCCC4)ccc31)[C@H](c1ccc(O)cc1)N1[C@H](c3ccccc3)[C@H](c3ccccc3)OC(=O)[C@H]1[C@@H]2C(=O)NC[C@H](O)c1ccccc1,1.27
3,CN(C)CCCCCCNC(=O)[C@@H]1C[C@@H]2C(=O)N[C@@H](CCCCN)C(=O)N2[C@@H]1c1ccc(O)cc1,1.88
4,Cc1ccc(N2C(=O)c3ccccc3[C@](C)(C(=O)NCc3ccccc3)[C@@H]2c2ccc(CO)cc2)nc1,0.547
5,C=C[C@@H](C)[C@@H](OC(=O)Nc1ccc(SC)cc1)c1ccc(OCCO)cc1,0.487
6,C=C(/C(=C/C[C@@H](OC(=O)c1ccncc1)c1cccc(OCCO)c1)c1cnc2ccccc2c1)C(C)C,2
7,O=c1cccc(-c2ccco2)o1,2.07
8,O=C1C2C=CC(C(O)c3cc(C(F)(F)F)cc(C(F)(F)F)c3)N(Nc3ccccc3F)C2C(=O)N1c1ccccc1 (stereo not drawn),-0.685
9,O=C(N1CCOCC1)[C@@]1(CCS(=O)(=O)c2ccccc2)N=C(c2ccc(OCCCO)cc2)O[C@H]1c1ccccc1,-0.514
10,COCCCNC(=O)[C@@]1(Sc2ccc(C)cc2)CC(=O)N(C(C)C)[C@@H]1c1ccc(CO)cc1I,-0.005
11,C=C(C)[C@@H]1CC=C(C(O)C2C=CC3C(=O)N(c4ccccc4)C(=O)C3N2Nc2ccc(C#N)cc2)CC1 (stereo partly drawn),-0.0706
12,C=C(COC)/C(=C/C[C@@H](OC(=O)c1ccncc1)c1ccccc1OCCO)c1cc(C(=O)OC)ccc1OC,0.249
13,CC(C)C[C@@H]1NC(=O)[C@@H]2C[C@H](C(=O)NCCCCCC[N+](C)(C)C)[C@H](c3cccc(OCCO)c3)N2C1=O,1.46
14,O=C1C2C=CC(C(O)c3ccco3)N(Nc3ccccc3)C2C(=O)N1c1ccccc1 (stereo not drawn),-0.998
15,CCOC(=O)C[C@H]1[C@H](OC(=O)c2ccc(-c3ccccc3)cc2)[C@@H](NC(=O)Cc2ccc(OC)cc2)c2cc(OCCCO)ccc2N1C(=O)Cc1ccc(OC)cc1,-0.259
16,CCOC(=O)C1=CC[C@@H](c2ccccc2)N(S(=O)(=O)c2ccc(C)cc2)[C@H]1c1cccc(OC)c1,-0.176
17,CN1C=C(C(=O)OCCS(C)(=O)=O)C(C(=O)OCCS(C)(=O)=O)=CC(c2ccc(CO)cc2)=CC1c1cccs1 (stereo not drawn),0.929
18,COC(=O)C(CC#Cc1ccc2c(c1)[C@]1(C(=O)N2)[C@H](c2ccc(OCCO)cc2)N2[C@H](c3ccccc3)[C@H](c3ccccc3)OC(=O)[C@H]2[C@@H]1C(=O)N1CCN(c2ncccn2)CC1)C(=O)OC,1.2
